Reference: PubChem BioAssay (NCI)
This is part of a sample that, as a whole, favours compounds with a hit. Of some 83,000 tested, about 20% had one in any assay.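 Single-concentration screen, 48 h exposure, 96-well plates. Endpoint: percent growth. Below 10 = active.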 Active and inactive are the calls of the source.

Legend:
Assay in all cases: NCI-60 one-dose screen, 48 h (100 = growth as untreated, 0 = no growth, -100 = all killed)
Conditions in all cases: 10 µM unless noted
NCI-H23 lung = system: NCI-H23 lung
NCI-H226 lung = system: NCI-H226 lung
NCI-H322M lung = system: NCI-H322M lung
HOP-62 NSCLC = system: HOP-62 NSCLC
NCI-H460 lung = system: NCI-H460 lung
HOP-92 NSCLC = system: HOP-92 NSCLC
NCI-H522 lung = system: NCI-H522 lung
A549/ATCC NSCLC = system: A549/ATCC NSCLC
786-0 renal = system: 786-0 renal
COLO 205 colon = system: COLO 205 colon
DU-145 prostate = system: DU-145 prostate
K-562 leukemia = system: K-562 leukemia
MALME-3M melanoma = system: MALME-3M melanoma
MDA-MB-231 breast = system: MDA-MB-231 breast
RXF 393 renal = system: RXF 393 renal
SF-268 CNS = system: SF-268 CNS
SF-295 CNS = system: SF-295 CNS
SF-539 CNS = system: SF-539 CNS
UACC-257 melanoma = system: UACC-257 melanoma
M14 melanoma = system: M14 melanoma

Measured: growth

Fc1ccc(Nc2ccc3c(OCCCN4CCOCC4)cccc3n2)cc1F
inactive: NCI-H23 lung 79% | NCI-H226 lung 64.6% | NCI-H322M lung 73.3% | HOP-62 NSCLC 89.6% | NCI-H460 lung 55.7% | HOP-92 NSCLC 63.9% | NCI-H522 lung 83.8% | A549/ATCC NSCLC 75.4% | 786-0 renal 74% | DU-145 prostate 76.9% | MALME-3M melanoma 70.3% | MDA-MB-231 breast 29.8% | RXF 393 renal 80.5% | SF-268 CNS 71.3% | SF-295 CNS 78.3% | SF-539 CNS 52.2% | UACC-257 melanoma 94% | M14 melanoma 69.2%
active: COLO 205 colon -7.44% | K-562 leukemia 1.64%

COc1ccc2c(c1)c1nc3cc(C)c(C)cc3nc1n2CCN(C)C
active: NCI-H23 lung 1.6% | NCI-H226 lung 7.41% | NCI-H322M lung 3.67% | NCI-H460 lung -22% | NCI-H522 lung 6.94% | A549/ATCC NSCLC -75% | 786-0 renal -60.8% | COLO 205 colon -23.8% | K-562 leukemia -2.38% | MALME-3M melanoma -30.8% | MDA-MB-231 breast -2.89% | SF-295 CNS 4.6% | SF-539 CNS -13.2% | UACC-257 melanoma 8.99% | M14 melanoma 4.45%
inactive: HOP-62 NSCLC 20.3% | HOP-92 NSCLC 41% | DU-145 prostate 11.9% | RXF 393 renal 13.2% | SF-268 CNS 31.3%

COc1cc(OC)c2c(c1)c1nc3cc(C)c(C)cc3nc1n2CCN(C)C
inactive: NCI-H23 lung 91.3% | NCI-H226 lung 90.5% | NCI-H322M lung 87.1% | HOP-62 NSCLC 79.4% | NCI-H460 lung 84.8% | HOP-92 NSCLC 81.7% | NCI-H522 lung 79.2% | A549/ATCC NSCLC 80.4% | 786-0 renal 83.9% | COLO 205 colon 74.9% | DU-145 prostate 90.2% | K-562 leukemia 78.3% | MALME-3M melanoma 80.9% | MDA-MB-231 breast 79.5% | RXF 393 renal 96.2% | SF-268 CNS 93.7% | SF-295 CNS 90.2% | SF-539 CNS 86% | UACC-257 melanoma 94.9% | M14 melanoma 84.2%

O=C1CN(c2ccccc2)C(=O)C1C(=O)Nc1ccc(Cl)c(Cl)c1 (stereo not given)
active: HOP-62 NSCLC 9.46% [100 µM] | NCI-H460 lung -2.82% [100 µM] | NCI-H522 lung 8.5% [100 µM] | 786-0 renal 0.0265% [100 µM] | COLO 205 colon -23.1% [100 µM] | MALME-3M melanoma -11.7% [100 µM] | SF-295 CNS 0.977% [100 µM] | SF-539 CNS -9.88% [100 µM]
inactive: NCI-H23 lung 31.2% [100 µM] | NCI-H226 lung 41.6% [100 µM] | NCI-H322M lung 19.6% [100 µM] | HOP-92 NSCLC 10.6% [100 µM] | A549/ATCC NSCLC 16.2% [100 µM] | DU-145 prostate 38.9% [100 µM] | K-562 leukemia 20.1% [100 µM] | MDA-MB-231 breast 27.2% [100 µM] | RXF 393 renal 34.7% [100 µM] | SF-268 CNS 31.2% [100 µM] | UACC-257 melanoma 16.2% [100 µM] | M14 melanoma 28.8% [100 µM]

Cc1cc(N(CCCNc2ccnc3cc(Cl)ccc23)Cc2ccco2)nc(N2CCOCC2)n1
inactive: NCI-H23 lung 52.8% | NCI-H226 lung 82.7% | NCI-H322M lung 72.6% | HOP-62 NSCLC 64.4% | NCI-H460 lung 64.8% | HOP-92 NSCLC 51.8% | NCI-H522 lung 90.5% | A549/ATCC NSCLC 83.1% | 786-0 renal 68% | COLO 205 colon 56.7% | DU-145 prostate 74.7% | K-562 leukemia 26.9% | MALME-3M melanoma 92.8% | MDA-MB-231 breast 58.5% | RXF 393 renal 71% | SF-268 CNS 77.7% | SF-295 CNS 62.7% | SF-539 CNS 51.1% | UACC-257 melanoma 106% | M14 melanoma 72.5%

CCC(CC)C(=O)OC(C)COc1ccc(C(C)(C)C)cc1 (stereo not given)
inactive: NCI-H23 lung 105% | NCI-H226 lung 100% | NCI-H322M lung 109% | HOP-62 NSCLC 103% | NCI-H460 lung 106% | HOP-92 NSCLC 92.6% | NCI-H522 lung 70.5% | A549/ATCC NSCLC 69.2% | 786-0 renal 97.4% | COLO 205 colon 124% | DU-145 prostate 106% | K-562 leukemia 87% | MALME-3M melanoma 94.5% | MDA-MB-231 breast 108% | RXF 393 renal 113% | SF-268 CNS 99.1% | SF-295 CNS 106% | SF-539 CNS 109% | UACC-257 melanoma 66.7% | M14 melanoma 96%

CCCCC[C@H]1CC=C2C(=O)C(Cl)=C[C@@H]2CC=CCCCC(=O)O[C@@H](CCCCC)CC=C2C(=O)C(Cl)=C[C@@H]2CC=CCCCC(=O)O[C@@H](CCCCC)CC=C2C(=O)C(Cl)=C[C@@H]2CC=CCCCC(=O)O1
inactive: NCI-H23 lung 58.4% [8 µM] | NCI-H226 lung 115% [8 µM] | NCI-H322M lung 96.2% [8 µM] | HOP-62 NSCLC 89.8% [8 µM] | NCI-H460 lung 91% [8 µM] | HOP-92 NSCLC 130% [8 µM] | NCI-H522 lung 25.1% [8 µM] | A549/ATCC NSCLC 90.6% [8 µM] | 786-0 renal 103% [8 µM] | COLO 205 colon 70.8% [8 µM] | DU-145 prostate 59.9% [8 µM] | K-562 leukemia 27.7% [8 µM] | MALME-3M melanoma 105% [8 µM] | MDA-MB-231 breast 53.1% [8 µM] | RXF 393 renal 79.2% [8 µM] | SF-268 CNS 73.1% [8 µM] | SF-295 CNS 106% [8 µM] | SF-539 CNS 88% [8 µM] | UACC-257 melanoma 76.3% [8 µM] | M14 melanoma 48.2% [8 µM]
